Type in all cases: functional
The target in test [1] is Solute carrier family 2, facilitated glucose transporter member 1 (Homo sapiens) (UniProt P11166). Put plainly: ST_JUDE_LEISH: Cytotoxicity at 2uM final concentration against transgenic Leishmania Mexicana promastigotes LmGLUT1 that are glucose transport deficient and complemented with the human glucose transporter GLUT1. Activity is measured by DNA content using SYBR green in vitro.

For test [2], the target named is Hexose transporter 1 (Plasmodium falciparum) (UniProt O97467). Put plainly: ST_JUDE_LEISH: Cytotoxicity at 2uM final concentration against transgenic Leishmania Mexicana promastigotes LmPfHT that are glucose transport deficient and complemented with the Plasmodium falciparum hexose transporter. Activity is measured by DNA content using SYBR green in vitro.
In test [3] the target is Glucose transporter (Leishmania mexicana) (UniProt O61059). Put plainly: ST_JUDE_LEISH: Cytotoxicity at 2uM final concentration against transgenic Leishmania Mexicana promastigotes LmGT2 that are glucose transport deficient and complemented with the L. Mexicana glucose transporter 2. Activity is measured by DNA content using SYBR green in vitro.

Molecules are shown by their SMILES.

Chain of Solute carrier family 2, facilitated glucose transporter member 1 (Homo sapiens) (P11166 whole entry): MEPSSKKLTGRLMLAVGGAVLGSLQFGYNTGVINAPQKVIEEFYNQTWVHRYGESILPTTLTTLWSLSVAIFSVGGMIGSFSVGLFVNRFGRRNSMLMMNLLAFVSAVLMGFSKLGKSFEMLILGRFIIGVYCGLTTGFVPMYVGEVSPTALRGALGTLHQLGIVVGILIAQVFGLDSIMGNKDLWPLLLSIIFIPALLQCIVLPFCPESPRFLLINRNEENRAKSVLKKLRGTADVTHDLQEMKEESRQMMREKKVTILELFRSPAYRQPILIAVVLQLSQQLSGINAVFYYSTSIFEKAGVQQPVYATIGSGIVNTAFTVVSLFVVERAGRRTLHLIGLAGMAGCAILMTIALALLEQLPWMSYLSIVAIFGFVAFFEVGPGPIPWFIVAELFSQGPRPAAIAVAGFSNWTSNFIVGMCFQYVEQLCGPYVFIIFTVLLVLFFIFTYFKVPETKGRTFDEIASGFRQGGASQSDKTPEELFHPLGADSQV

Usually inhibition stands for the relative decrease from the control value, in per cent. As to `Cc1ccccc1-c1cc(=O)c2cc(NC(=O)c3cccs3)ccc2o1`, the inhibition in test [1] is 3.19%; in test [2] it was 1.54%; in test [3], -8.62%.
Consider `FC(F)(F)c1cccc(C=NNc2nc3ccccc3[nH]2)c1`, for which the results for the inhibition in test [1], in test [2] and in test [3] were 10.7%, 8.25% and 5.13%, respectively.
Consider `CCN(CC)Cc1ccc2c(=O)cc(CCc3cccc(F)c3F)n(CC(=O)N(Cc3ccc(-c4ccc(C(F)(F)F)cc4)cc3)C(C)C)c2c1`, for which the inhibition in test [1] is 1.44%; in test [2], 2%; in test [3] it was -0.21%.
As to `CS(=O)(=O)c1ccc(CNCc2ccc(-c3ccc(-c4nc5cc(C(F)(F)F)ccc5[nH]4)cc3)cc2)cc1`, the inhibition in test [1] was determined as 2.96%; in test [2] it was 1.96%; in test [3], 2.3%.
The like results for `O=C(C1CCN(c2nnnn2-c2ccccc2)CC1)N1CCc2ccccc2C1` were, in that order, 13%, 15.6% and 14.1%.
The like results for `OC1CCN(c2cc(-c3ccccn3)nc(-c3ccccn3)n2)CC1` were, in that order, -1.43%, 2.02% and -4.46%.
In the case of `CC(=O)N(C)c1cccc(CNc2cc(C)nc(Nc3ccc(C)cc3)n2)c1`, the inhibition in test [1] is 4.41%; in test [2], 4.95%; in test [3] it was 0.91%.
As to `Oc1ccc(C2CNCCc3c2cc(O)c(OCc2ccccc2)c3Cl)cc1` (stereo unspecified), the figures for the inhibition in test [1], in test [2] and in test [3] were -0.07%, -1.5% and 2.54%, respectively.
For `CC(C)(C)c1ccc(CNC(=O)/C=C/c2ccc(CNC3CCNCC3)cc2)cc1`, the figures for the inhibition in test [1], in test [2] and in test [3] were -1.23%, -1.07% and -1.84%, respectively.
Take `O=C(/C=C/c1ccc(Cl)cc1)NCCCCCN1CCC(C(=O)Nc2ccc(Cl)c(Cl)c2)CC1`: the inhibition was -0.38% in test [1], -2.11% in test [2] and -0.64% in test [3].
The corresponding values for `CCC(C)NS(=O)(=O)c1ccc2nc(Nc3cccc(SC)c3)n(C(C)C(C)C)c2c1` (stereo unspecified) are 3.91%, 4.3% and 3.8%.
As to `CCC[C@@H]([C@@H](CC1CCCCC1)C(=O)N[C@H](C(=O)Nc1nccs1)[C@H](C)O)N(O)C=O`, the inhibition was determined as 1.07% in test [1], 1.35% in test [2] and 2.03% in test [3].

The record behind these values is ChEMBL document CHEMBL3433997, “St. Jude Leishmania screening dataset” (2016).
